Molecules are shown by their SMILES. Inconclusive results are not listed. Active and inactive are the calls of the source. Unless noted, the call rests on the fitted dose curve; in most records, active means well fitted cell-killing curve with a large enough effect; inconclusive means small, poorly fitted or top-dose-only effect, or effect the other way; inactive means no such curve, though single readings can be large or run the other way.

One assay in a line: Quantitative High-Throughput drug screen in 47 multiple myeloma cell lines against the NCATS MIPE library collection: KMS11_JCRBsus cell viability assay (AID 1919873). Further: nearly all actives have a fitted effect of over 50% in size. Further: potency means the concentration at half of the fitted maximal effect. The conditions noted are these: KMS11 myeloma viability, CellTiter-Glo ATP luminescence, 48 h; series mostly up to 45.8 µM. An outline of the steps: (§1)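 Inhibition of viability over 48 h was scored by ATP content (CellTiter-Glo) in 500-cell wells. Zero and full viability were defined by media-only and DMSO-only wells.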
In general terms: In ATP-based viability assays light output follows the ATP content of the culture.
With `O=C(Nc1ccc([N+](=O)[O-])cc1Cl)c1cc(Cl)ccc1O`, the Potency is 0.526 µM (active).

As for `COc1cc2c(c(OC)c1OC)-c1ccc(OC)c(=O)cc1[C@@H](NC(C)=O)CC2`, the Potency result is “inactive”.

In the case of `NCCCCCC(=O)O`, the Potency entry is “inactive”.

Turning to `CCN1CCCC1CNC(=O)c1cc(S(=O)(=O)CC)c(N)cc1OC` (stereo not drawn), the Potency entry is “inactive”.

Regarding `Clc1ccc2nsnc2c1NC1=NCCN1`, the Potency result was “inactive”.

For the molecule `CN(Cc1cnc2nc(N)nc(N)c2n1)c1ccc(C(=O)N[C@@H](CCC(=O)O)C(=O)O)cc1`, the Potency is 0.0935 µM (active).

Turning to `CN(C)CCCN1c2ccccc2CCc2ccc(Cl)cc21`, the Potency was 20.9 µM (active).

As to `CC(C)Cc1ccc(C(C)C(=O)O)cc1` (stereo not drawn), the Potency entry was “inactive”.

Another assay can be described thus: Quantitative High-Throughput drug screen in 47 multiple myeloma cell lines against the NCATS MIPE library collection: KMS28BM_JCRB cell viability assay (AID 1919874). Further: nearly all actives have a fitted effect of over 35% in size. Further: potency means the concentration at half of the fitted maximal effect. The conditions noted are these: CellTiter-Glo ATP, 48 h; series mostly up to 45.8 µM. An outline of the steps:
as §1
`CN(C)CCOC(c1ccccc1)c1ccccc1`: the Potency is 5.9 µM (active).

`O=C1Cc2cc(CCN3CCN(c4nsc5ccccc45)CC3)c(Cl)cc2N1`: the Potency was 23.5 µM (active).

In the case of `CCc1cccc2c3c([nH]c12)C(CC)(CC(=O)O)OCC3` (stereo not drawn), the Potency result was “inactive”.

Regarding `CN1CCN(CCCN2c3ccccc3Sc3ccc(Cl)cc32)CC1`, the Potency was 20.9 µM (active).

Take `CC#C[C@]1(O)CC[C@H]2[C@@H]3CCC4=CC(=O)CCC4=C3[C@@H](c3ccc(N(C)C)cc3)C[C@@]21C`: the Potency was 7.43 µM (active).

`NCCc1cnc[nH]1`: the Potency result is “inactive”.

Consider `CN(C)c1nc(N(C)C)nc(N(C)C)n1`, for which the Potency entry was “inactive”.

For the molecule `Cn1c(=O)c2c(ncn2C)n(C)c1=O`, the Potency entry is “inactive”.

Regarding `COc1cc2nc(N3CCN(C(=O)c4ccco4)CC3)nc(N)c2cc1OC`, the Potency was 10.5 µM (active).

In the case of `CC(C)NCC(O)COc1ccc(CCOCC2CC2)cc1` (stereo not drawn), the Potency entry was “inactive”.

For the molecule `C[C@](N)(Cc1ccc(O)c(O)c1)C(=O)O`, the Potency result was “inactive”.

For the molecule `CC[C@@]1(O)C(=O)OCc2c1cc1n(c2=O)Cc2cc3c(CN(C)C)c(O)ccc3nc2-1`, the Potency is 0.662 µM (active).

`NC(=O)NO`: the Potency is 0.935 µM (active).

`O=c1[nH]cc(F)c(=O)[nH]1`: the Potency result is “inactive”.

Regarding `Cn1cnc2c1c(=O)[nH]c(=O)n2C`, the Potency was 14.8 µM (active).

Consider `CC(C)(Oc1ccc(C2CC2(Cl)Cl)cc1)C(=O)O` (stereo not drawn), for which the Potency entry was “inactive”.

Take `CN1C2CCC1CC(OC(=O)C(CO)c1ccccc1)C2` (stereo not drawn): the Potency result is “inactive”.

Regarding `CN(C)C(=O)C(CCN1CCC(O)(c2ccc(Cl)cc2)CC1)(c1ccccc1)c1ccccc1`, the Potency is 18.7 µM (active).

`CC(=O)OCC(CCn1cnc2cnc(N)nc21)COC(C)=O`: the Potency result is “inactive”.

As for `NCCCCCC(=O)O`, the Potency entry is “inactive”.

In the case of `CCN1CCCC1CNC(=O)c1cc(S(=O)(=O)CC)c(N)cc1OC` (stereo not drawn), the Potency result is “inactive”.

Take `Clc1ccc2nsnc2c1NC1=NCCN1`: the Potency result was “inactive”.

In the case of `COC(=O)Nc1nc2ccc(C(=O)c3cccs3)cc2[nH]1`, the Potency result is “inactive”.

`CN(C)CCCN1c2ccccc2CCc2ccc(Cl)cc21`: the Potency is 20.9 µM (active).

Another assay can be described thus: qHTS drug screen for cell cycle checkpoint inhibitors in PARPi-resistant BRCA-mutant ovarian cancer cell lines. (AID 1963452; calls by dose curve). The conditions noted are these: PEO1/OlaR viability, CellTiter-Glo luminescence, 96 h; stronger effect = lower value. An outline of the steps: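 PEO1, PEO4 and PEO1/OlaR ovarian cancer cells, 600 per well, exposed 96 h at 37C to a dilution series. Viability read by CellTiter-Glo luminescence, normalized to DMSO and empty wells; activity summarized as Z-AUC.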
Background: In qHTS, concentration-response curves come from the screen itself.
Consider `CCc1cccc2c3c([nH]c12)C(CC)(CC(=O)O)OCC3` (stereo not drawn), for which the Z-AUC is 0.208 (inactive).

With `CC#C[C@]1(O)CC[C@H]2[C@@H]3CCC4=CC(=O)CCC4=C3[C@@H](c3ccc(N(C)C)cc3)C[C@@]21C`, the Z-AUC is 1.15 (inactive).

`CN(C)c1nc(N(C)C)nc(N(C)C)n1`: the Z-AUC is 1.32 (inactive).

Take `CS(=O)(=O)CCNCc1ccc(-c2ccc3ncnc(Nc4ccc(OCc5cccc(F)c5)c(Cl)c4)c3c2)o1`: the Z-AUC was 0.292 (inactive).

`Cn1c(=O)c2c(ncn2C)n(C)c1=O`: the Z-AUC is 1.16 (inactive).

For `CN1CCC(=C2c3ccccc3CC(=O)c3sccc32)CC1`, the Z-AUC was 1.25 (inactive).

For `C[C@](N)(Cc1ccc(O)c(O)c1)C(=O)O`, the Z-AUC was 0.359 (inactive).

Consider `CC[C@@]1(O)C(=O)OCc2c1cc1n(c2=O)Cc2cc3c(CN(C)C)c(O)ccc3nc2-1`, for which the Z-AUC is -0.723 (inactive).

With `NC(=O)NO`, the Z-AUC was 1.41 (inactive).

In the case of `O=c1[nH]cc(F)c(=O)[nH]1`, the Z-AUC was 0.953 (inactive).

For the molecule `NC12CC3CC(CC(C3)C1)C2`, the Z-AUC was 0.0042 (inactive).

With `Cn1cnc2c1c(=O)[nH]c(=O)n2C`, the Z-AUC is -0.393 (inactive).

With `CC(C)(Oc1ccc(C2CC2(Cl)Cl)cc1)C(=O)O` (stereo not drawn), the Z-AUC is -0.348 (inactive).

On to `CN1C2CCC1CC(OC(=O)C(CO)c1ccccc1)C2` (stereo not drawn), for which the Z-AUC was 0.435 (inactive).

`CN(C)C(=O)C(CCN1CCC(O)(c2ccc(Cl)cc2)CC1)(c1ccccc1)c1ccccc1`: the Z-AUC is -1.16 (inactive).

`CC(=O)OCC(CCn1cnc2cnc(N)nc21)COC(C)=O`: the Z-AUC was 1.18 (inactive).

`O=C(Nc1ccc([N+](=O)[O-])cc1Cl)c1cc(Cl)ccc1O`: the Z-AUC was -0.74 (inactive).

In the case of `COc1cc2c(c(OC)c1OC)-c1ccc(OC)c(=O)cc1[C@@H](NC(C)=O)CC2`, the Z-AUC was -0.869 (inactive).

In the case of `NCCCCCC(=O)O`, the Z-AUC is 1.55 (inactive).

On to `CC(C)Cc1ccc(C(C)C(=O)O)cc1` (stereo not drawn), for which the Z-AUC was 1.42 (inactive).

Staying with this assay, now noted: PEO1/OlaR viability, CellTiter-Glo luminescence, 96 h; measured here: PEO1 parental Z-AUC; stronger effect = lower value.
In the case of `CCc1cccc2c3c([nH]c12)C(CC)(CC(=O)O)OCC3` (stereo not drawn), the Z-AUC was determined as 0.962.

Turning to `CC#C[C@]1(O)CC[C@H]2[C@@H]3CCC4=CC(=O)CCC4=C3[C@@H](c3ccc(N(C)C)cc3)C[C@@]21C`, the Z-AUC was found to be 0.225.

With `CN(C)c1nc(N(C)C)nc(N(C)C)n1`, the Z-AUC amounted to 0.778.

With `CS(=O)(=O)CCNCc1ccc(-c2ccc3ncnc(Nc4ccc(OCc5cccc(F)c5)c(Cl)c4)c3c2)o1`, the Z-AUC stood at 0.248.

Consider `Cn1c(=O)c2c(ncn2C)n(C)c1=O`, for which the Z-AUC stood at 1.03.

Turning to `CN1CCC(=C2c3ccccc3CC(=O)c3sccc32)CC1`, the Z-AUC turned out to be 1.46.

In the case of `C[C@](N)(Cc1ccc(O)c(O)c1)C(=O)O`, the Z-AUC came to 1.39.

Regarding `CC[C@@]1(O)C(=O)OCc2c1cc1n(c2=O)Cc2cc3c(CN(C)C)c(O)ccc3nc2-1`, the Z-AUC was -1.25.

For the molecule `NC(=O)NO`, the Z-AUC was 1.02.

In the case of `O=c1[nH]cc(F)c(=O)[nH]1`, the Z-AUC came out at 0.582.

Turning to `NC12CC3CC(CC(C3)C1)C2`, the Z-AUC was 0.0418.

As for `Cn1cnc2c1c(=O)[nH]c(=O)n2C`, the Z-AUC is -0.653.

As for `CC(C)(Oc1ccc(C2CC2(Cl)Cl)cc1)C(=O)O` (stereo not drawn), the Z-AUC was -0.606.

Turning to `CN1C2CCC1CC(OC(=O)C(CO)c1ccccc1)C2` (stereo not drawn), the Z-AUC was determined as 0.73.

With `CN(C)C(=O)C(CCN1CCC(O)(c2ccc(Cl)cc2)CC1)(c1ccccc1)c1ccccc1`, the Z-AUC is -0.647.

For the molecule `CC(=O)OCC(CCn1cnc2cnc(N)nc21)COC(C)=O`, the Z-AUC was 1.12.

As for `O=C(Nc1ccc([N+](=O)[O-])cc1Cl)c1cc(Cl)ccc1O`, the Z-AUC is -1.01.

For the molecule `COc1cc2c(c(OC)c1OC)-c1ccc(OC)c(=O)cc1[C@@H](NC(C)=O)CC2`, the Z-AUC was -1.12.

Turning to `NCCCCCC(=O)O`, the Z-AUC turned out to be 1.11.

With `COC(=O)Nc1nc2ccc(C(=O)c3cccs3)cc2[nH]1`, the Z-AUC is -1.94.

For the molecule `CC(C)Cc1ccc(C(C)C(=O)O)cc1` (stereo not drawn), the Z-AUC came out at 1.49.

Source of the values: PubChem BioAssay (NCATS).
